# Compound activity: PubChem, Broad Institute
# RAD54 branch: inhibitors of human RAD54 branch migration, primary screen, biochemical, fluorescence, single point. DNA repair and recombination protein RAD54-like (Homo sapiens), Q92698. RAD54 Holliday junction branch migration, FAM/BHQ fluorescence. inhibition, % at 10.4 µM. 360,000 tested, 0.14% active. AID 602329, 2012;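 active = mean normalized replicate activity at least 40 and at least half of replicates scoring 40 or more; inconclusive = only one of the two criteria met; inactive = mean below 40 and under half of replicates reaching 40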;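 also: inhibitors cause a drop in the FAM fluorescence signal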
# CASP6 VEID inh: human caspase-6 inhibitors, primary screen, biochemical, VEID-R110 fluorescence, single point, set 2 | inhibition, % at 12.5 µM | 350,000 tested, 0.53% active | AID 686996, 2013 | purified caspase-6, Z-VEID-R110 cleavage fluorescence;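 active = mean inhibition across replicates at least about 35%, with every replicate also reaching that limit, limit read from the data; inconclusive = only one of the two criteria met; inactive = neither criterion met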
# Target sequence (P55212 24-179 limits assumed): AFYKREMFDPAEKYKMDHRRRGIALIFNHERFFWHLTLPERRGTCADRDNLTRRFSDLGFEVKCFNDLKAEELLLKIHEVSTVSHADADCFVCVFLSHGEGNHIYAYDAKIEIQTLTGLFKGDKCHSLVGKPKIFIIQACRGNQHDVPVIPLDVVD
# Target sequence (P55212 194-293 limits assumed): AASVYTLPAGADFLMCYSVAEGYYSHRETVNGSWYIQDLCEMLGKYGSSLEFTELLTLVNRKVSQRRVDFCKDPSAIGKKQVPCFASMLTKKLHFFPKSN
# N-glyco inh: increase of ERlucT glycosylation luciferase signal, primary screen, N-linked glycosylation inhibitor project, D54 ERlucT cells, luminescence, set 2 | 360,000 tested, 0.23% active | reporter increase, % at 12.5 µM | D54 ERlucT glycosylation luciferase reporter, 24 h; percent of 100 nM tunicamycin response;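 active = mean luciferase reporter signal, scaled so untreated is 0 and the glycosylation-blocking control 100, at or above a set limit in every replicate; inconclusive = mean reaches the limit but not every replicate does; inactive = mean below the limit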;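 also: luciferase carries N-glycosylation sites so blocking glycosylation raises the light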
# RAD52 inh: RAD52 DNA annealing inhibitors, primary screen, biochemical, FRET, single point, set 2; DNA repair protein RAD52 homolog (Homo sapiens), P43351; inhibition, % at 18.7 µM; 360,000 tested, 0.46% active; recombinant RAD52 DNA annealing, FRET fluorescence;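 active = every replicate showing at least 50% inhibition; inconclusive = mean inhibition at least 50% but not in every replicate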
# Target sequence (P43351 whole entry, looked up): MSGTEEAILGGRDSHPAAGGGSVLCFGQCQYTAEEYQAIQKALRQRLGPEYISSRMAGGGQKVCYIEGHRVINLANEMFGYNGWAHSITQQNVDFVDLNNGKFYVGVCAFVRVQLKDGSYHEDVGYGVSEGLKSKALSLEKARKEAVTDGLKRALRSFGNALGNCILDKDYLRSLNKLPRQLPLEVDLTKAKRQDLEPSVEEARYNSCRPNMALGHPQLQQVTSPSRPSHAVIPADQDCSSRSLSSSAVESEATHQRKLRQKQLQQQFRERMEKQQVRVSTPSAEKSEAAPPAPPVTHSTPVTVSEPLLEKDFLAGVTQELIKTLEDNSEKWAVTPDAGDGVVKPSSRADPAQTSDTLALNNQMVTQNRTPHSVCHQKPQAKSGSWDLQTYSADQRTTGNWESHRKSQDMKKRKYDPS
# AF4-AF9 inh: inhibitors of AF4 peptide binding to AF9, primary screen, biochemical, AlphaScreen, biotin-AF4 peptide, FLAG-AF9, single point | 350,000 tested, 0.47% active | AID 651704, 2012 | inhibition, % at 10 µM;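 active = every replicate reaching a set inhibition limit, whatever the replicate mean, cut at about 25% in these data; inconclusive = mean inhibition reaches that limit but some replicates miss it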
# AlphaScreen intf: AlphaScreen signal interference counter-screen, dose response, artefact control, biochemical, cherry-picked samples, luminescence. shares compounds with AF4-AF9 inh. AC50, µM (top dose mostly 12 µM). 530 tested, 45% active. AID 720494, 2013; cut-off not given, nearly all actives have AC50 up to about 14 µM
# DNA binder FP: DNA-binding compounds via dye displacement, dose response, artefact control for RAD52 inhibitor project, biochemical, fluorescence polarization, cherry-pick; 1,000 tested, 8% active; shares compounds with RAD52 inh; Salmon sperm DNA/acridine orange FP displacement; AC50, µM;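 active = fitted half-maximal concentration for signal loss at or below twice the highest dose tested, in every separate run, actives reach about 64 µM in these data; inconclusive = runs disagree, or flat partial signal loss, or poor fit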
# CASP1 counter: human caspase-1 inhibitors, dose response, selectivity assay for caspase-6 inhibitor project, biochemical, Z-YVAD-R110 fluorescence, cherry-pick, set 2; shares compounds with CASP6 VEID inh; purified caspase-1, Z-YVAD-R110 cleavage fluorescence; activity change, negative = inhibition, % at 35 µM; 100 tested, under 10 active; AID 743289, 2014;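 active = compounds lowering fluorescence whose fitted half-maximal concentration is no more than twice their top tested dose; inconclusive = flat fit with 30 to 70% inhibition, or poor fit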
# Numbers stand for hits; . = inactive; ? = inconclusive; / = no result given; ! = repeats disagree. In the library only some 1.2% were active in any assay of this set; here they are far more common.
SMILES,RAD54 branch,CASP6 VEID inh,N-glyco inh,RAD52 inh,AF4-AF9 inh,AlphaScreen intf,DNA binder FP,others
CN1CCN(CCCNC(=O)c2ccc(/C=C3\Sc4ccccc4N(Cc4ccc(F)cc4)C3=O)cc2)CC1,.,.,.,92,.,/,.,
CCN(CC)CCN(C(=O)c1ccc(C(=O)c2ccccc2)cc1)c1nc2c(OC)cccc2s1,.,.,.,61,27,/,.,
CCOc1cc(/C=N/N=C(N)N)ccc1OCc1ccc(Cl)cc1,.,.,.,.,27,.,/,
CCN1CCN(Cc2ccc(NC(=O)c3cc(NC(=O)c4cc5cccc(OC)c5o4)cc(OC)c3)cc2C(F)(F)F)CC1,.,.,.,94!,.,/,.,
CC1(C)CC(N=c2cc(-c3ccccc3)oc3ccc(Cl)cc23)CC(C)(C)N1,/,.,?,101,.,/,17µM,
C[C@H]1CN([C@@H](C)CO)C(=O)c2cc(-c3cccc(C#N)c3)cnc2O[C@@H]1CN(C)C(=O)C1CCC1,.,.,/,.,.,/,/,
NC(N)=N/N=C/c1ccc(OCc2ccccc2Cl)cc1,.,.,.,.,.,/,.,
CN(C)c1ccc(CNCCC(Cc2ccccc2)c2ccco2)cc1 (centres undefined),.,.,.,.,49,10µM,/,
Oc1cccc(C(Nc2nccs2)c2ccc3cccnc3c2O)c1 (centres undefined),/,.,.,.,49,3.3µM,/,
CCN1CCN(c2ccc(N=Cc3ccc(O)cc3O)cc2)CC1,/,.,.,91,.,/,.,
CCOc1ccccc1/C=N/Nc1nc(C)cc(=O)[nH]1,.,/,.,/,/,/,/,
C[C@H](CO)N1C[C@H](C)[C@H](CN(C)C(=O)NC2CCCCC2)Oc2ccc(NC(=O)Cc3ccccc3)cc2CC1=O,.,.,/,.,.,/,/,
COc1ccc(/C=N/N2CCN(c3ccccc3OC)CC2)cc1Br,.,.,.,.,27,.,/,
O=C1C=C(Nc2ccccc2)C(=O)c2ccccc21,.,.,.,.,.,/,/,
COc1ccc(S(=O)(=O)Nc2ccc3c(c2)C(=O)N([C@H](C)CO)C[C@H](C)[C@H](CN(C)S(=O)(=O)c2ccc(OC)cc2)OCCCC[C@H](C)O3)cc1,.,/,/,/,/,/,/,
c1ccc(CNCCC(Cc2ccccc2)c2ccco2)cc1 (centres undefined),.,.,.,.,.,/,/,
COCCCNC(=O)C(F)(F)C(F)(F)C(=O)NCCCOC,/,/,.,/,/,/,/,
Cc1ccc2c(c1)c1c(n2CC(O)CN2CCCCCC2)CCCC1 (centres undefined),.,/,.,81,35,.,.,
CCCCC(=O)Nc1cc(N(C)C)nc2ccccc12,.,/,.,/,/,/,/,
O=C1COc2ccc(S(=O)(=O)CCC(=O)N3CCN(c4ccccc4)CC3)cc2N1,.,.,.,.,.,/,/,
C[n+]1c(-c2ccc(C=NNC(=O)c3ccc(C(=O)NN=Cc4ccc(-c5cn6ccccc6[n+]5C)cc4)cc3)cc2)cn2ccccc21,/,.,.,94,78,.,26µM,
COc1ccccc1N1CCN(/N=C/C=C\c2ccccc2[N+](=O)[O-])CC1,/,/,.,.,51,.,/,
CCCC#Cc1cnc2c(c1)C(=O)N([C@H](C)CO)C[C@@H](C)[C@H](CN(C)C(=O)CCN1CCCCC1)O2,/,/,/,/,.,/,/,
CO[C@H]1CN(C)C(=O)c2cc(NC(=O)NC(C)C)ccc2OC[C@H](C)N(S(C)(=O)=O)C[C@H]1C,/,.,/,.,.,/,/,
COc1cccc2sc(N(CCCN(C)C)C(=O)c3sc4ccccc4c3Cl)nc12,.,.,.,58,28,/,.,
SMILES,RAD54 branch,CASP6 VEID inh,N-glyco inh,RAD52 inh,AF4-AF9 inh,AlphaScreen intf,DNA binder FP,others
C[C@@H]1CN([C@@H](C)CO)C(=O)Cc2cc(NC(=O)CCN3CCOCC3)ccc2O[C@@H]1CN(C)C(=O)Nc1ccc(C(F)(F)F)cc1,.,.,/,.,.,/,/,
CN(C)CCNc1ncnc2c1sc1nc(-c3ccccc3)c3c(c12)CCCC3,.,.,.,70,?,.,.,
CCOc1ccc(NCc2cccn2-c2nnc(N3CCC(C(=O)NCCCN4CCCCC4C)CC3)s2)cc1 (centres undefined),.,.,.,80,47,14µM,.,
C#CCOCCOCCOCCNc1nc(N2CCN(C(=O)[C@H](CCCN=C(N)N)n3cc(C(N)[C@@H](C)CC)nn3)CC2)nc(N2CCN(C(=O)[C@H](CCCCN)n3cc([C@@H](N)[C@H](C)CC)nn3)CC2)n1 (some centres undefined),.,/,.,63,46,.,.,
CO[C@H]1CN(C)C(=O)c2ccc(NC(=O)CC(F)(F)F)cc2OC[C@H](C)N(C(=O)C2CCOCC2)C[C@@H]1C,/,.,/,.,.,/,/,
NC(=NCCCCCCN=C(N)/N=C(\N)Nc1ccc(Cl)cc1)/N=C(\N)Nc1ccc(Cl)cc1,59!,/,.,95,53!,.,.,
CCCC(=O)N1CCC2(CC1)CN(C(=O)COC)[C@@H](CO)c1c2c2ccc(OC)cc2n1C,/,.,/,.,.,/,/,
COc1ccc(C#Cc2ccc3c(c2)[C@H]2[C@H](CCN2C(=O)c2ccncc2)[C@@H](CO)N3)cc1,/,.,/,51,34,13µM,/,
CN(C)CCN(C(=O)c1ccc2c(c1)CCCC2)c1nc2cc3c(cc2s1)OCCO3,.,.,.,72,37,/,.,
Cc1ccc(-c2nn(-c3ccccc3)cc2CO)cc1,.,.,.,.,.,/,/,
Oc1cc(NCCN2CCOCC2)cc2cccnc12,.,90,.,.,27,12µM,/,CASP1 counter=.
COc1ccc(C(=O)NCC(=O)N/N=C/c2cccnc2)cc1OC,.,.,.,.,.,/,/,
CC(C)Nc1ccc(Nc2ccnc3cc4ccccc4cc23)cc1,/,.,.,99,84,3µM,22µM,
O=[N+]([O-])c1cccc(-c2nc3ccc([N+](=O)[O-])cc3[nH]2)c1,/,.,.,.,.,/,/,
CN(C)c1ccc(Nc2nc(N)c3ccccc3n2)cc1,.,.,.,.,60,12µM,.,
COc1ccc2c3c([nH]c2c1)[C@@H](CO)N(C(=O)C1CC1)CC31CN(S(C)(=O)=O)C1,/,.,/,.,.,/,/,
COc1cc(NCCCCCCN)c2ncccc2c1OC,/,85,.,63,43,.,.,
CN(C)c1ccc(N=Nc2ccc(C(=O)O)cc2)cc1,/,.,.,.,.,/,/,
COc1ccc2c3c(n(C)c2c1)[C@H](CO)N(C(=O)Nc1ccc(F)cc1)CC31CCN(Cc2cccnc2)CC1,/,/,/,/,.,/,/,
